Laboratory results published in PubChem BioAssay (EPA / NIEHS).
Records with an inconclusive call do not appear. Active and inactive are the calls of the source. How the source made its calls: active means hit-call score of the fitted dose curve at least 0.9, where 1 is the maximum; inconclusive means response in the unintended direction; inactive means score below 0.9.

target: human Peroxisome Proliferator-activated Receptor alpha (PPARa), PPARA (gene 5465) (UniProt Q07869); experiment: NVS_NR_hPPARa: NovaScreen (NVS) Nuclear Receptor Binding Assay for human Peroxisome Proliferator-activated Receptor alpha (PPARa) (AID 2283359)
Sequence (Q07869 whole entry, looked up): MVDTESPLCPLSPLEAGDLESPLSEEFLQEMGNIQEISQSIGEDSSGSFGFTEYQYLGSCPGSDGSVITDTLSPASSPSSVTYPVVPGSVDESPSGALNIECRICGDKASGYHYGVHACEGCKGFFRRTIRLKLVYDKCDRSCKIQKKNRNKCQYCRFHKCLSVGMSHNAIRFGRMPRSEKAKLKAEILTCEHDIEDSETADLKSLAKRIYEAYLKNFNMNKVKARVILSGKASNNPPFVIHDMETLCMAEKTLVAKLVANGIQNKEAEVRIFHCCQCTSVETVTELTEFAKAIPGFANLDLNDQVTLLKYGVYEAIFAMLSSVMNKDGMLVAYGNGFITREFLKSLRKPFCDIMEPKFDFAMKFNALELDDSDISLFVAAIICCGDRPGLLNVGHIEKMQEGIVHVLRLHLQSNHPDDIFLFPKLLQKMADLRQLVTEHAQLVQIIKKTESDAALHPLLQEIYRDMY
Method: NVS_NR_hPPARa is a biochemical, single-readout assay that uses extracted gene-proteins in a cell-free assay. Measurements were taken 1 hour after chemical dosing in a 384-well plate.NVS_NR_hPPARa is one of one assay component(s) measured or calculated from the NVS_NR_hPPARa assay. It is designed to make measurements of fluorescent resonance energy transfer, a form of binding reporter, as detected with fluorescent resonance energy transfer signals by Time-Resolved Fluorescence Resonance Energy Transfer (TR-FRET) technology.Data from the assay component NVS_NR_hPPARa was analyzed into 1 assay endpoint. This assay endpoint, NVS_NR_hPPARa, was analyzed in the positive analysis fitting direction relative to DMSO as the negative control and baseline of activity. Using a type of binding reporter, loss-of-signal activity can be used to understand changes in the binding as they relate to the gene PPARA. Furthermore, this assay endpoint can be referred to as a primary readout, because the performed assay has only produced 1 assay endpoint. To generalize the intended target to other relatable targets, this assay endpoint is annotated to the nuclear receptor intended target family, where the subfamily is non-steroidal.
Binding assays used specific radioligands (tritiated, iodinated) with non-radioactive competitive displacement ligands in agonist or antagonist protocols (as indicated) and various reference compounds and inhibitors to titrate specific binding to receptors and transporters. Most enzyme assays (CYPs, kinases, phosphatases, proteases, HDACs) used recombinant protein and specific substrates (fluorescence mostly, some colorimetric and radioactive) and inhibitors, followed by a biochemical separation of substrate and product. All assays for the biochemical HTS were initially run in duplicate at a single concentration (10 uM for CYP450 assays and 25 uM for all others). […] Each assay was run with positive and negative controls, and concurrent controls on every plate. The follow-up (secondary) screen tested active chemical-pairs in concentration series, as well as a few additional assays not tested in the primary screen, some selected negative inactives, and several cases re-run in the concentration series for confirmatory purposes.

Row | SMILES | outcome | AC50
1 | CCCCCCCC/C=C\CCCCCCCC(=O)OCC | inactive | 
2 | CC(C)CCCCCCCCCCCCCCC(=O)O | inactive | 
3 | CCCCCC(=O)CC | inactive | 
4 | Clc1ccc(C(c2ccccc2Cl)C(Cl)Cl)cc1 (configuration not stated) | inactive | 
5 | O=[N+]([O-])c1ccc(O)cc1C(F)(F)F | inactive | 
6 | O=P(O)(O)O | inactive | 
7 | Nc1ccc2cc(S(=O)(=O)O)cc(O)c2c1N=Nc1ccccc1C(F)(F)F |  | 0.155 µM (active)
8 | CCOc1ccc(N=Nc2ccc(C=Cc3ccc(N=Nc4ccc(OCC)cc4)cc3S(=O)(=O)O)c(S(=O)(=O)O)c2)cc1 |  | 9.11 µM (active)
9 | CCCCC(CC)COC(=O)c1ccc(O)cc1 (configuration not stated) | inactive | 
10 | OC[C@H]1O[C@@H]2O[C@H]3[C@H](O)[C@@H](O)[C@@H](O[C@H]4[C@H](O)[C@@H](O)[C@@H](O[C@H]5[C@H](O)[C@@H](O)[C@@H](O[C@H]6[C@H](O)[C@@H](O)[C@@H](O[C@H]7[C@H](O)[C@@H](O)[C@@H](O[C@H]8[C@H](O)[C@@H](O)[C@@H](O[C@H]9[C@H](O)[C@@H](O)[C@@H](O[C@H]1[C@H](O)[C@H]2O)O[C@@H]9CO)O[C@@H]8CO)O[C@@H]7CO)O[C@@H]6CO)O[C@@H]5CO)O[C@@H]4CO)O[C@@H]3CO | inactive | 
11 | Cc1ccc(S(=O)(=O)Oc2ccc(N=Nc3ccc(-c4ccc(N=Nc5c(O)ccc6cc(S(=O)(=O)O)cc(S(=O)(=O)O)c56)c(C)c4)cc3C)cc2)cc1 | inactive | 
12 | CCCCCC(C=O)=Cc1ccccc1 | inactive | 
